Test results as given in PubChem BioAssay AID1979 (Broad Institute, 2009).
The whole screen tested about 300,000 compounds, of which about 1,700 (0.57%) were called active. Not shown: some 2% with an inconclusive outcome. Many of the other results were omitted from the sample, so actives are more common in it than they were. A number with no mark means an inactive call.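 Rule for the calls: active = growth inhibition above about 58% in most replicates (limit read from the data, passing the limit was not always enough); inconclusive = exactly half the replicates above a set limit; inactive = most replicates below a set limit.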

test: C. albicans growth inhibition with fluconazole, primary screen, CaCi-2 strain, Alamar Blue fluorescence (AID 1979);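 note: all wells also contain fluconazole at 8 µg/ml as a sub-toxic cotreatment; 0% = median of DMSO wells and 100% = median of geldanamycin control wells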; conditions: C. albicans CaCi-2 (fluconazole-resistant clinical isolate) + fluconazole, 48 h, active compounds read high, concentration not given here

SMILES	growth inhibition
COc1ccc(C2=NN(C(C)=O)C(c3ccccc3)C2)cc1 (stereo not given)	-6.81%
COc1ccc(S(=O)(=O)NCc2cccnc2)cc1NC(=O)c1ccc(C)cc1	-3.27%
O=C(OCCN1C(=O)c2ccccc2C1=O)Oc1ccccc1	4.11%
CCN1C(=O)[C@H]2[C@@H](c3ccc(-c4ccc(F)cc4)cc3)N[C@@](Cc3ccccc3)(C(=O)OC)[C@H]2C1=O	-6.22%
O=C(COC(=O)c1ncc(Cl)c(Cl)c1Cl)NC1CCS(=O)(=O)C1 (stereo not given)	-0.837%
COc1ccc(C(=O)NC(=S)NNC(=O)CCc2ccccc2)cc1	114% (active)
O=C(N/N=C/c1ccc2c(c1)OCO2)c1ccc(Cn2cc([N+](=O)[O-])cn2)o1	-1.68%
Cc1cccc(C2c3[nH]c4ccccc4c3CCN2C(=O)c2cc(-c3cccn3C)n[nH]2)n1 (stereo not given)	79.7% (active)
C=CCOc1ccc(/C=C/C(=O)OC(C)C(=O)Nc2ccc(NC(C)=O)cc2)cc1 (stereo not given)	-2.89%
Cc1ccc(NS(=O)(=O)c2ccc(N/N=C/c3ccccc3OCC(=O)O)c([N+](=O)[O-])c2)c(C)c1	-7.09%
CCOc1ccc(CCNC(=O)COC(=O)c2c(OC)cccc2OC)cc1OCC	8.5%
OC(CNCCc1ccc(Cl)cc1Cl)COc1ccccc1 (stereo not given)	7.1%
COC(=O)Cc1[nH]n(-c2nc3ccccc3s2)c(=O)c1C(C)=Nc1ccc(OC)cc1	5.2%
Cc1csc(SCC(=O)Nc2sccc2C#N)n1	4.45%
O=C(NCCC1CCCCN1S(=O)(=O)c1cccs1)C(=O)Nc1ccc(F)cc1F (stereo not given)	7.39%
Cc1nc2c(c(C)nn2-c2ccccc2)c(C)c1C	1.68%
CCc1ccc(S(=O)(=O)N/N=C\c2ccc([N+](=O)[O-])o2)cc1	13.3%
COc1ccc(N(C(=O)c2ccc(C)cc2)S(=O)(=O)c2cccs2)cc1	4.35%
Cc1ccnc(NC(=O)CNC(=O)c2ccccc2)c1	-1.64%
O=C(NNC(=O)c1ccc(Cl)cc1Cl)c1cccs1	-3.73%
CCOc1ccc(NC(=O)NNC(=O)c2ccc(Cl)cc2Cl)cc1	0.808%
Cc1ccc(NC(=O)c2sc3nc(N)c(C#N)cc3c2N)cc1	88.6% (active)
Cc1ccc(C)c(NC(=O)COC(=O)Cn2c(C)csc2=O)c1	-4.71%

SMILES	growth inhibition
O=C(NCCN1CCOCC1)c1cc(-c2cccs2)nc2ccccc12	-3.11%
O=C(COC(=O)c1cccs1)Nc1ccccc1Cl	7.55%
CCOC(=O)c1c(C)[nH]c(C(=O)OCC(=O)N2CCCC2=O)c1C	-3.16%
Nc1ccc(SCCN2C(=O)c3ccccc3C2=O)cc1	103% (active)
O=C(O)CN1CCN(C(c2ccccc2)c2ccccc2)CC1	-6.25%
O=C(CCCCO)c1ccc(O)c(Cl)c1	-0.4%
C[C@@H]1C[C@@H]2O[C@H]2/C=C\C=C\C(=O)Cc2c(Cl)c(O)cc(O)c2C(=O)O1	84.1% (active)
O=C(c1ccc(Cl)s1)N(Cc1nnc(-c2ccccc2Cl)o1)C1CC1	-12.7%
CC(C)C(=O)N1CC(=O)Nc2ccc(F)cc2C1c1ccc(F)cc1 (stereo not given)	-3.91%
CN(CC(=O)Nc1cccc(F)c1)C(=O)C1CC(=O)N(CCc2ccccc2)C1 (stereo not given)	-9.09%
CC(=O)Nc1ccc(NC(=O)COc2ncnc3ccccc23)cc1	-12.4%
O=C(/C=C/c1ccco1)Nc1cccc(-c2nc3ccccc3[nH]2)c1	91.5% (active)
CCN(CC)CCCN=Cc1c(O)n(-c2ccc(C)cc2)c(=O)c2ccccc12	-8.89%
COc1ccc(S(=O)(=O)NCCCc2ccccc2)cc1	-3.19%
COc1cccc(C(=O)NNC(=O)c2cccc(F)c2)c1	-10.7%
COc1ccccc1-n1ccnc(SCC(=O)NC2CCCCC2)c1=O	-2.58%
O=C(CC(NCCN1CCOCC1)C(=O)O)Nc1cccc(Cl)c1 (stereo not given)	90.7% (active)
CCOc1cc(N2CCOCC2)c(OCC)cc1NC(=O)COc1cccc(Cl)c1	18.5%
Oc1c(Cl)cc(Cl)c(Cl)c1Cc1c(O)c(Cl)cc(Cl)c1Cl	110% (active)
COc1cccc(CC(=O)Nc2nc(-c3ccc(OC)c(OC)c3)cs2)c1	-0.204%
CC(=O)c1nn(-c2ccc(C)cc2)cc1C(=O)c1cccc(Br)c1	-5.17%
CCn1c(/C=C/c2ccc([N+](=O)[O-])o2)nc2ccccc2c1=O	99.4% (active)
O=C(Nc1cccc(-c2nc3ccccc3[nH]2)c1)c1ccc(C(=O)Nc2cccc(-c3nc4ccccc4[nH]3)c2)cc1	-12.9%

SMILES	growth inhibition
Cc1nnc(N/N=C/c2cccs2)[nH]c1=O	-0.996%
COc1ccccc1OCc1ccc(C(=O)NC(C)c2ccccc2)o1 (stereo not given)	-11.7%
Cc1ccc(NS(=O)(=O)c2ccc(C)c(NC(=O)COc3ccc4ccccc4c3)c2)c(C)c1	31.8%
Cc1c(C(=O)Nc2ccccn2)oc2ccc(Br)cc12	27.1%
COc1ccccc1C(=O)NC(=O)COC(=O)c1ccco1	8.59%
Oc1ccc(/C=N/Nc2ccc(C(F)(F)F)cn2)cc1O	-7.01%
Cc1nnsc1C(=O)N/N=C/c1ccccc1Cl	-6.46%
Cc1cccnc1NC(=O)c1cccc(S(=O)(=O)N2CCN(c3ccc(F)cc3)CC2)c1	-15.4%
Cc1cccc(NC(=O)CSC(N)=O)c1C	91.9% (active)
COc1cccc(/C=N/Nc2cc(C)nc(-c3ccccc3O)n2)c1O	112% (active)
CCOc1ccc(NC(=O)COc2ccc(C(=O)N3CCC(C(N)=O)CC3)cc2OC)cc1	-4.97%
Cn1c(NN)nc2sc3c(c2c1=O)CCC3	87.2% (active)
COc1ccc(C(=O)C2CCCN(Cc3ccc4nonc4c3)C2)c(C)c1 (stereo not given)	3.47%
COc1ccc(C2=NN(c3nc4ccccc4s3)C(=O)C2)cc1	94.5% (active)
O=C(CN(C(=O)c1csnn1)c1cccc(Cl)c1)NC1CCCC1	9.33%
O=C(OCCOCn1cc(Br)c(=O)[nH]c1=O)c1ccccc1	-9.14%
COc1cc(C(=O)OCC(=O)N(CC(C)C)C2CCS(=O)(=O)C2)ccc1OCC(C)C (stereo not given)	5.68%
Cc1nnc(N/N=C/c2ccccn2)[nH]c1=O	102% (active)
Oc1ccc2ccccc2c1N=Nc1nccs1	0.433%
CN(CC(=O)Nc1cccc(F)c1)C(=O)C1=COCCO1	-19.9%
Cc1noc(C)c1COc1ccccc1C(=O)N(C)CC(=O)Nc1cccc(F)c1	3.18%
CSc1nsc(SCC(=O)Nc2cc(C(=O)O)ccc2C)n1	17.7%
Cc1c(CCC(=O)O)c(=O)oc2c(C)c(OCc3ccccc3Cl)ccc12	16.4%

SMILES	growth inhibition
CCc1nnc(NC(=O)CCC(=O)O)s1	-5.2%
CCN1CCN(C(c2cccnc2)c2cc(Cl)c3cccnc3c2O)CC1 (stereo not given)	101% (active)
Oc1c(CN2CCN(c3ccc(F)cc3)CC2)cc(Cl)c2cccnc12	112% (active)
OC(COCCC12CC3CC(CC(C3)C1)C2)CN1CCCCC1 (stereo not given)	8.32%
CC(=O)Nc1cccc(C(=O)OCC(=O)c2ccc3c(c2)OCO3)c1	4.88%
NC(=O)C1CCN(C(=O)COc2ccc3c4c(c(=O)oc3c2)CCC4)CC1	-1.66%
CC1COc2ccccc2N1C(=O)c1ccc(F)cc1 (stereo not given)	-3.04%
CCOC(=O)C1=C(c2ccccc2)NC(=O)NC1c1cc(OCC)c(O)c([N+](=O)[O-])c1 (stereo not given)	38%
Cc1ccc(N/N=C2\COC(C)(C)CC2=O)cc1	101% (active)
Cc1ccn2c(=O)nc(SCC(=O)NCc3ccc4c(c3)OCO4)nc2c1	1.59%
Cc1ccc(-c2nnn(CC(=O)N(CCO)C(C(=O)NC(C)(C)C)c3ccncc3)n2)cc1 (stereo not given)	-7.13%
COc1ccc(C(=O)OCC(=O)Nc2ccc3[nH]c(=O)[nH]c3c2)c(OC)c1OC	-6.2%
Oc1ccccc1/C=N/n1c(-c2cccs2)n[nH]c1=S	-0.357%
CC(C)c1cc(CN2CCOCC2)cc(C(C)C)c1O	5.31%
COc1ccccc1C(=O)COC(=O)CSCC(=O)Nc1cc(C)on1	0.143%
COc1ccc(C(=O)NCCCN2CCOCC2)cc1Br	-0.331%
O=c1c2ccccc2ncn1CCCCOc1ccccc1F	0.805%
Cc1cccc(NC(=O)c2ccc([N+](=O)[O-])o2)c1	83.3% (active)
COc1ccc(/C=C(/NC(=O)c2ccc(C)cc2)c2nc3ccccc3[nH]2)cc1OC	23.2%
O=C(CCCO)N/N=C/c1cc(Br)ccc1O	-31.2%
COc1cnn(-c2ccc([N+](=O)[O-])cc2)c(=O)c1Cl	-11.1%
